Source: PubChem (National Center for Advancing Translational Sciences (NCATS))
HTT promoter inh – Primary qHTS for Identification of Small Molecule Inhibitors of Huntingtin Promoter Activity; HEK293 HTT promoter firefly luciferase reporter, 24 h; 48,000 compounds, 0.93% hits; Potency, µM (highest dose often 57.5 µM), without a hit: at the highest dose activity change, negative = inhibition, most hits filed as inhibitors; also: potency is read from the fitted curve at half-maximal effect; nearly all actives have a fitted effect of over 50% in size
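Firefly luciferase signal from promoter-reporter HEK293 cells was scaled between vehicle (0%) and zero RLU (-100%). Compounds were tested at final concentrations of up to 57.5 uM over 24 h at 37 degrees C. PTC124 at 50 uM final served as control inhibitor.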
HTT-AS act – Primary qHTS for Identification of Small Molecule Activators of Huntingtin-Antisense Promoter Activity; 48,000 compounds, 0.24% hits; AID 1508624, 2021; HEK293 HTT-AS promoter firefly luciferase reporter, 24 h; response scale: percent change from vehicle, -100% = no light; Potency, µM (doses to about 57.5 µM), for the others: at the highest dose activity change, positive = activation, usual class: activators; also: potency is read from the fitted curve at half-maximal effect; nearly all actives have a fitted effect of over 55% in size
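Firefly luciferase readout (Dual-Glo, 10 min RT) after 24 h, 37 °C compound exposure (final up to 57.5 uM) of HEK293 reporter cells cultured 24 h beforehand; PTC124 at 50 uM final as control inhibitor; activity scaled vehicle 0%, zero RLU -100%.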
GPR32 ag – qHTS for Agonists of Human Resolvin D1 Receptor DRV1 | CHO-K1 GPR32 beta-arrestin PathHunter luminescence, 90 min; zero percent set by DMSO-only wells | activation, % at 76.9 µM | 48,000 compounds, 2.5% hits | AID 1346428, 2018;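 active = activation of at least 60% and not above a set upper limit, about 1 call in 100 departs from these limits; inconclusive = activation of 40% to 60%, or above that upper limit; inactive = activation under 40%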; also: 0% is about no effect
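Step 1: seed CHO-K1 GPR32 beta-arrestin cells, 2,500/well, overnight at 37 °C. Step 2: add compounds, 90 min at 37 °C. Step 3: detection reagent, 1 h ambient, then luminescence.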
* marks the source's active call; other numbers are inactive results; ? = inconclusive; . = not tested or not shown. Hits are enriched below; roughly 3.7% of the tested compounds scored in any of these assays. Unless noted, calls follow the shape of the dose curve; as a rule, active = well fitted curve in the direction sought with a large enough effect; inconclusive = small, poorly fitted or top-dose-only effect, or another doubt; inactive = no such curve, though single readings can be large; an effect the other way counts as inactive or inconclusive.

SMILES | HTT promoter inh | HTT-AS act | GPR32 ag
Cn1nnnc1SCCNCc1ccc(OCc2ccccc2Cl)cc1 | -5% | -18% | 10
CC(=O)c1ccc(N2CCN(C(=O)CS(=O)(=O)c3cccc4nsnc34)CC2)cc1 | -21% | -23% | 88*
CC(Sc1nc2c(c(=O)[nH]1)CCCC2)C(=O)Nc1cc(C(F)(F)F)ccc1Cl (configuration not stated) | -12% | -7% | 25
Cc1ccccc1CC1C(=O)Nc2ccc(Br)cc21 (configuration not stated) | ? | -24% | -27
O=C(CSc1cn(CCNC(=O)c2ccccc2F)c2ccccc12)Nc1ccccc1F | -16% | -16% | 31
CCN(CCO)CCCOc1ccc2c(Nc3cc(CC(=O)Nc4cccc(F)c4)[nH]n3)ncnc2c1 | 0% | -10% | .
CCNC(=O)c1noc(-c2cc(C(C)C)c(O)cc2O)c1-c1ccc(CN2CCOCC2)cc1 | ? | -64% | .
Cc1cn(C)c(CC(=O)NCc2ccccc2Cl)c1C(=O)O | -5% | -11% | -9
CCc1ccc(NC(=O)COC(=O)CCCC2=NS(=O)(=O)c3ccccc3N2)cc1 | 0% | -10% | 64*
